Measurements from PubChem BioAssay AID1159580 (chemical genetic matrix, 2015).
Where “and” joins values, the source holds several entries; their conditions need not be identical. Identical values can stand only once. The whole screen tested about 5,500 compounds, of which about 2,000 (36%) were called active. About 18% were inconclusive and are not listed. Rule as the data show it: active = normalized growth mostly below about 0.91 (no sharp cut-off); inconclusive = no clear call, values can overlap the other calls; inactive = mostly above about 0.92. Some of the results follow.

Assay: chemical genetic growth profiling, strain panel (AID 1159580);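 also: tested at 20 µM; growth read once vehicle control cultures reached saturation at 30 °C; 1 = growth at the plate median or of vehicle wells; lower values mean less growth of the strain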
Conditions: S. cerevisiae deletion strains, growth OD

Measured: normalized growth

CC1(C)C(=O)C=C[C@@]2(C)C1C=C[C@]1(C)C2CC[C@@]2(C)[C@H](c3ccoc3)OC(=O)C3OC321 (some centres not stated)
active: locus YDR137W, strain rgp1, stronger effect = lower value 0.663 | locus YDR159W, strain sac3, stronger effect = lower value 0.843 | locus YDR392W, strain spt3, stronger effect = lower value 0.314 | locus YJL129C, strain trk1, stronger effect = lower value 0.867 | locus YLR039C, strain RIC1, stronger effect = lower value 0.624 | locus YLR262C, strain YPT6 (second series), stronger effect = lower value 0.67 | locus YLR320W, strain mms22, stronger effect = lower value 0.838 | locus YLR418C, strain cdc73, stronger effect = lower value 0.655 | locus YMR205C, strain PFK2, stronger effect = lower value 0.841 | locus YNL071W, strain lat1, stronger effect = lower value 0.695 | locus YNL307C, strain MCK1, stronger effect = lower value 0.867 | locus YOR184W, strain ser1, stronger effect = lower value 0.715
inactive: locus YAL013W, strain DEP1, stronger effect = lower value 0.949 | locus YAL021C, strain ccr4, stronger effect = lower value 1.02 | locus YAL026C, strain drs2, stronger effect = lower value 0.972 | locus YAL030W, strain snc1, stronger effect = lower value 0.985 | locus YBL061C, strain skt5, stronger effect = lower value 0.974 | locus YBR009C, strain hhf1, stronger effect = lower value 0.915 | locus YBR021W, strain FUR4, stronger effect = lower value 1.01 | locus YBR023C, strain chs3, stronger effect = lower value 0.981 | locus YBR171W, strain sec66, stronger effect = lower value 0.971 | locus YBR229C, strain ROT2, stronger effect = lower value 0.986 | locus YBR231C, strain swc5, stronger effect = lower value 1 | locus YBR279W, strain paf1, stronger effect = lower value 0.964 | locus YCL011C, strain gbp2, stronger effect = lower value 0.981 | locus YCL016C, strain dcc1, stronger effect = lower value 0.98 | locus YCL029C, strain bik1, stronger effect = lower value 0.986 | locus YCL061C, strain MRC1, stronger effect = lower value 0.971 | locus YCL069W, strain vba3, stronger effect = lower value 1 | locus YCR088W, strain abp1, stronger effect = lower value 1 | locus YDL005C, strain med2, stronger effect = lower value 0.988 | locus YDL035C, strain GPR1, stronger effect = lower value 0.979 | locus YDL040C, strain nat1, stronger effect = lower value 1 | locus YDL074C, strain BRE1, stronger effect = lower value 0.862 | locus YDL101C, strain DUN1, stronger effect = lower value 0.957 | locus YDL134C, strain PPH21, stronger effect = lower value 0.948 | locus YDL185W, strain tfp1, stronger effect = lower value 0.998 | locus YDL192W, strain arf1, stronger effect = lower value 0.94 | locus YDR001C, strain nth1, stronger effect = lower value 0.991 | locus YDR069C, strain doa4, stronger effect = lower value 1 | locus YDR101C, strain arx1, stronger effect = lower value 0.978 | locus YDR150W, strain NUM1, stronger effect = lower value 0.996 | locus YDR162C, strain NBP2, stronger effect = lower value 0.888 | locus YDR195W, strain ref2 1.02 | locus YDR297W, strain sur2, stronger effect = lower value 0.985 | locus YDR318W, strain mcm21, stronger effect = lower value 0.939 | locus YDR334W, strain swr1, stronger effect = lower value 0.983 | locus YDR335W, strain msn5, stronger effect = lower value 0.998 | locus YDR388W, stronger effect = lower value 0.984 | locus YDR502C, strain sam2, stronger effect = lower value 0.948 | locus YEL003W, strain gim4, stronger effect = lower value 0.979 | locus YEL037C, strain rad23, stronger effect = lower value 0.992 | locus YEL061C, strain CIN8 (second series), stronger effect = lower value 0.997 | locus YEL061C, strain CIN8, stronger effect = lower value 0.983 | locus YER015W, strain faa2, stronger effect = lower value 0.985 | locus YER016W, strain bim1, stronger effect = lower value 0.993 | locus YER110C, stronger effect = lower value 0.986 | locus YER111C, strain swi4, stronger effect = lower value 0.994 | locus YER155C, strain BEM2 (second series), stronger effect = lower value 0.894 | locus YER155C, strain BEM2, stronger effect = lower value 0.953 | locus YER167W, strain BCK2, stronger effect = lower value 0.976 | locus YFR010W, strain ubp6, stronger effect = lower value 1 | locus YGL078C, strain dbp3, stronger effect = lower value 0.993 | locus YGL086W, strain mad1, stronger effect = lower value 0.948 | locus YGL167C, strain pmr1, stronger effect = lower value 0.967 | locus YGL173C, strain kem1, stronger effect = lower value 0.97 | locus YGL227W, strain vid30, stronger effect = lower value 0.991 | locus YGL240W, strain doc1, stronger effect = lower value 1.02 | locus YGL248W, strain PDE1, stronger effect = lower value 0.974 | locus YGL253W, strain hxk2, stronger effect = lower value 0.992 | locus YGR135W, strain pre9, stronger effect = lower value 0.953 | locus YGR252W, strain gcn5, stronger effect = lower value 0.912 | locus YHR013C, strain ard1, stronger effect = lower value 0.916 | locus YHR027C, strain rpn1, stronger effect = lower value 0.971 | locus YHR030C, strain SLT2, stronger effect = lower value 0.915 | locus YHR079C, strain IRE1 (second series), stronger effect = lower value 0.977 | locus YHR079C, strain IRE1, stronger effect = lower value 0.943 | locus YHR094C, strain hxt1, stronger effect = lower value 0.989 | locus YHR129C, strain ARP1, stronger effect = lower value 0.926 | locus YHR142W, strain chs7, stronger effect = lower value 0.987 | locus YHR200W, strain rpn10, stronger effect = lower value 0.986 | locus YIL066C, strain RNR3, stronger effect = lower value 0.897 | locus YIL073C, strain SPO22, stronger effect = lower value 0.953 | locus YIL125W, strain kgd1, stronger effect = lower value 0.993 | locus YIR030C, strain dcg1, stronger effect = lower value 0.98 | locus YJL092W, strain hpr5, stronger effect = lower value 0.997 | locus YJL095W, strain BCK1 (second series), stronger effect = lower value 0.967 | locus YJL095W, strain BCK1, stronger effect = lower value 0.799 and 0.923 | locus YJL115W, strain asf1, stronger effect = lower value 1 | locus YJL134W, strain LCB3, stronger effect = lower value 0.997 | locus YJL154C, strain vps35, stronger effect = lower value 0.995 | locus YJL164C, strain tpk1, stronger effect = lower value 0.967 | locus YJL166W, strain qcr8, stronger effect = lower value 0.919 | locus YJL168C, strain set2, stronger effect = lower value 0.964 | locus YJL187C, strain SWE1 (second series), stronger effect = lower value 0.951 | locus YJL187C, strain SWE1, stronger effect = lower value 0.987 | locus YJR066W, strain TOR1, stronger effect = lower value 0.894 | locus YKL009W, strain mrt4, stronger effect = lower value 0.995 | locus YKL068W, stronger effect = lower value 0.998 | locus YKL085W, strain MDH1 (second series), stronger effect = lower value 0.985 | locus YKL085W, strain MDH1, stronger effect = lower value 0.985 | locus YKL160W, strain elf1, stronger effect = lower value 0.973 | locus YKL190W, strain CNB1, stronger effect = lower value 0.992 | locus YKR001C, strain vps1, stronger effect = lower value 0.949 | locus YKR026C, strain gcn3, stronger effect = lower value 0.995 | locus YKR091W, strain srl3, stronger effect = lower value 0.992 | locus YLL001W, strain dnm1, stronger effect = lower value 0.99 | locus YLL026W, stronger effect = lower value 0.986 | locus YLL041C, strain sdh2, stronger effect = lower value 0.989 | locus YLR027C, strain aat2, stronger effect = lower value 0.959 | locus YLR058C, strain SHM2, stronger effect = lower value 0.97 | locus YLR102C, strain apc9, stronger effect = lower value 0.992 | locus YLR113W, strain HOG1, stronger effect = lower value 0.957 | locus YLR221C, strain rsa3, stronger effect = lower value 0.959 | locus YLR258W, strain gsy2, stronger effect = lower value 0.997 | locus YLR268W, strain sec22, stronger effect = lower value 0.911 | locus YLR330W, strain CHS5, stronger effect = lower value 0.954 | locus YLR342W, strain FKS1, stronger effect = lower value 0.924 | locus YLR357W, strain rsc2, stronger effect = lower value 1.03 | locus YLR370C, strain arc18, stronger effect = lower value 0.988 | locus YLR371W, strain rom2, stronger effect = lower value 0.933 | locus YLR384C, strain iki3, stronger effect = lower value 0.99 | locus YML016C, strain PPZ1, stronger effect = lower value 0.991 | locus YML032C, strain rad52, stronger effect = lower value 0.944 | locus YML120C, strain ndi1, stronger effect = lower value 0.994 | locus YML124C, strain tub3, stronger effect = lower value 0.983 | locus YMR058W, strain fet3, stronger effect = lower value 0.976 | locus YMR078C, strain ctf18, stronger effect = lower value 0.956 | locus YMR125W, strain sto1, stronger effect = lower value 0.969 | locus YMR129W, stronger effect = lower value 0.984 | locus YMR223W, strain ubp8, stronger effect = lower value 0.963 | locus YMR231W, strain pep5, stronger effect = lower value 0.964 | locus YMR307W, strain GAS1, stronger effect = lower value 0.81 | locus YNL067W, strain RPL9B, stronger effect = lower value 0.973 | locus YNL183C, strain NPR1, stronger effect = lower value 0.921 | locus YNL209W, strain ssb2, stronger effect = lower value 0.984 | locus YNL233W, strain BNI4, stronger effect = lower value 0.955 | locus YNL248C, strain rpa49, stronger effect = lower value 0.978 | locus YNL250W, strain rad50, stronger effect = lower value 0.987 | locus YNL271C, strain bni1, stronger effect = lower value 0.983 | locus YNL298W, strain CLA4, stronger effect = lower value 0.989 | locus YNL322C, strain KRE1 (second series), stronger effect = lower value 1.01 | locus YNL322C, strain KRE1, stronger effect = lower value 0.983 | locus YNR049C, strain mso1, stronger effect = lower value 0.985 | locus YNR052C, strain pop2, stronger effect = lower value 0.951 | locus YOL006C, strain TOP1, stronger effect = lower value 0.959 | locus YOL012C, strain htz1 0.78 | locus YOL147C, strain pex11, stronger effect = lower value 0.961 | locus YOR001W, strain rrp6, stronger effect = lower value 0.991 | locus YOR061W, strain CKA2, stronger effect = lower value 0.983 | locus YOR069W, strain VPS5, stronger effect = lower value 0.992 | locus YOR070C, strain gyp1, stronger effect = lower value 0.952 | locus YOR080W, strain dia2, stronger effect = lower value 0.992 | locus YOR083W, strain WHI5, stronger effect = lower value 0.977 | locus YOR106W, strain vam3, stronger effect = lower value 0.972 | locus YOR136W, strain idh2, stronger effect = lower value 0.979 | locus YOR144C, strain elg1, stronger effect = lower value 0.957 | locus YOR231W, strain MKK1, stronger effect = lower value 0.936 | locus YOR265W, strain rbl2, stronger effect = lower value 0.986 | locus YOR270C, strain vph1, stronger effect = lower value 0.905 | locus YOR290C, strain snf2, stronger effect = lower value 0.938 | locus YOR316C, strain cot1, stronger effect = lower value 0.983 | locus YPL051W, strain arl3, stronger effect = lower value 0.945 | locus YPL078C, strain atp4, stronger effect = lower value 0.979 | locus YPL106C, strain sse1, stronger effect = lower value 0.942 | locus YPL240C, strain hsp82, stronger effect = lower value 0.985 | locus YPL256C, strain CLN2, stronger effect = lower value 0.92 | locus YPR119W, strain clb2, stronger effect = lower value 0.979 | locus YPR141C, strain kar3, stronger effect = lower value 0.977 | locus YPR163C, strain tif3, stronger effect = lower value 0.938 | locus YPR167C, strain met16, stronger effect = lower value 0.973 | strain wtn01, stronger effect = lower value 0.952
